Assay results: PubChem BioAssay (NCI)
Where “and” joins values, the source holds several entries; their conditions need not be identical. Equal entries are not always repeated. Compounds without any hit were thinned out: in the full panel of roughly 83,000, 20% have a hit.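 Results are percent growth after 48 hours of single-concentration exposure. 100 means growth as in untreated cells, lower positive values show inhibition; negative values down to -100 show cell death.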 Values without a mark were called inactive. Calls of active or inactive are those of the source. The calls were made as follows: active = growth percent below 10; inactive = the rest.

System: MDA-MB-468 breast
Experiment: NCI-60 one-dose screen, 48 h (100 = growth as untreated, 0 = no growth, -100 = all killed)
Details: 10 µM unless noted

Compound | growth
CCOC(=O)c1c(C)cc(=O)oc1C | 105%
COc1ccc(NC(=O)c2sc3nc(C)c(C(=O)/C=C/c4ccccc4)cc3c2N)cc1 | 44.4%
O=C(Cc1nc2cc(Cl)c(Cl)cc2nc1CC(=O)c1ccccc1)c1ccccc1 | -55% (active)
CS(=O)(=O)Nc1cc(-c2ccc3ncnc(Nc4c(Cl)ccc5c4OCO5)c3c2)cnc1Cl | -74.3% (active)
C/C(=N\NC(=O)c1ccccc1O)c1cccc(/C(C)=N/NC(=O)c2ccccc2O)n1 | 23.9%
COc1cc(C2C=C(C)N=C3SC(C)=NN32)cc(OC)c1OC (stereo not given) | 106%
CC(C)(C)OC(=O)N1C(=O)c2c(c3c4ccccc4[nH]c3c3ccc4ccccc4c23)C1=O | 75.6%
Cc1cc(S(=O)(=O)N(C)C)cc(NCC(=O)NC(=O)NCC(C)C)c1C | 104%
COc1cc(OC)cc(-c2n/c(=C\c3c(O)[nH]c4ccc(Cl)cc34)cc3c2=Nc2ccccc2-3)c1 | 98.1%
COC(=O)[C@@H](OC)[C@@H]1Cc2cc3cc(OC4CC(OC5CC(O)C(O)C(C)O5)C(O)C(C)O4)c(C)c(O)c3c(O)c2C(=O)[C@H]1OC1CC(OC2CC(OC3CC(C)(O)C(O)C(C)O3)C(O)C(C)O2)C(O)C(C)O1 (stereo not given in full) | -45.6% (active)
N#CC1C(=O)NC(c2ccccc2[N+](=O)[O-])c2sc3c(F)cccc3c21 (stereo not given) | -49% (active)
CCCCCCCCCCNC(=O)CI | -40.5% (active)
Cc1cc(C)cc(Nc2cc(C)nc3nc(C(F)(F)F)nn23)c1 | 25.5%
COC(=O)Nc1ccc(NC(=O)OC)cc1 | 97.3%
Oc1ccc(O)c(-[n+]2ccccc2)c1 | 91.8%
COc1ccc2c(c1)c(-c1noc(C(=O)c3cn(C)c4ncc(Br)cc34)n1)cn2C | 76.1%
O=c1oc2cc(OS(=O)(=O)c3ccc(F)cc3)ccc2c2c1CCCCC2 | 31.3%
Clc1nn2c(Cn3cnc4c(NCc5ccccc5)ncnc43)nnc2c2ccccc12 | 35.3%
CS(=O)(CCCCN=C=S)=NC(=O)c1c(F)c(F)c(F)c(F)c1F (stereo not given) | 72.6%
CCOc1ccc(N=C(C)Nc2ccc(OCC)cc2)cc1 | 116%

Compound | growth
COC(=O)c1sccc1-c1cc(O)c(C(=O)Nc2ccccc2)s1 | 85.4%
COc1ccc2c(c1)CCCN2c1c2ccccc2nc2ccccc12 | -3.81% (active)
COc1cc(-c2nc(-c3nc4ccc(Cl)cc4[nH]3)cc3c2[nH]c2ccccc23)cc(OC)c1OC | 44.1%
C#Cc1cccc(Nc2ncnc3cc(OC)c(OCCCCCCC(=O)NO)cc23)c1 | -44.4% (active)
C=C1C(=O)O[C@H]2[C@H]1CC/C(COC(=O)NC1CCC(O)CC1)=C\CC[C@@]1(C)O[C@@H]21 (stereo not given in full) | 37% and 31.7%
Clc1ccc(Cl)c(N=Cc2ccc3c(c2)OCO3)c1 | 113%
N#Cc1c(-c2ccccc2)cc(-c2ccccc2)n(CC(=O)NO)c1=O | 43.5%
CCOC(=O)[C@@H]1CCCN(S(=O)(=O)c2ccc(S(=O)(=O)N(CC)CC)c(F)c2)C1 | 36%
CC1=C([Se]CC(OC(=O)[C@@H](CO)NC(=O)OC(C)(C)C)C(=O)NC(C)(C)C)C(=O)c2ccccc2C1=O (stereo not given in full) | -74.2% (active)
O=C1Nc2ccc(Cl)cc2/C1=N/N=C(c1ccccc1)c1ccccc1 | 107%
Cc1cc(C)c2sc(=O)n(Cc3nnc(SCCC(=O)O)o3)c2n1 | 110%
Oc1cccc2c1NCCC2 | -8.83% (active)
Cc1cccc(NC(=O)CSc2nc3ccccc3[nH]2)c1 | 104%
O=C(N/N=C/c1ccc(Cl)cc1Cl)c1ccc2nc(-c3ccc(Cl)cc3)[nH]c2c1 | -44.1% (active)
OC(c1cc(C(F)(F)F)nc2c(C(F)(F)F)cccc12)C1CCCCN1 (stereo not given) | -5.03% (active)
Cc1ccc(C2SCC(=O)N2NC(=O)c2[nH]c3ccc(F)cc3c2-c2ccccc2)cc1 (stereo not given) | 96%
CCN1C(=O)N(CC)C2Nn3c(s/c(=C4\C(=O)N(C(C)C)c5ccccc54)c3=O)=NC21 (stereo not given) | 9.33% (active)
CCCCCCCNc1nc(C=O)ncc1-c1ccc(C(F)(F)F)cc1 | 103%
O=C(Nc1ccc(-c2nc(-c3cccc(OCCN4CCOCC4)c3)c(-c3ccnc(Br)c3)[nH]2)cc1)c1ccccc1 | -6.35% (active)
C#Cc1cccc(Nc2ncnc3ccc(-c4cnc(Cl)c(NS(C)(=O)=O)c4)cc23)c1 | -78.8% (active)
